Results on 40 targets are retold here after the supplement of paper PMC10849652.

Of roughly 7,900 targets only a part is listed; those with a hit were picked by preference. About 0.6% of all pairs of compound and target were hits.

Chain of UniProt Q9UPT5 (Q9UPT5 whole entry, looked up): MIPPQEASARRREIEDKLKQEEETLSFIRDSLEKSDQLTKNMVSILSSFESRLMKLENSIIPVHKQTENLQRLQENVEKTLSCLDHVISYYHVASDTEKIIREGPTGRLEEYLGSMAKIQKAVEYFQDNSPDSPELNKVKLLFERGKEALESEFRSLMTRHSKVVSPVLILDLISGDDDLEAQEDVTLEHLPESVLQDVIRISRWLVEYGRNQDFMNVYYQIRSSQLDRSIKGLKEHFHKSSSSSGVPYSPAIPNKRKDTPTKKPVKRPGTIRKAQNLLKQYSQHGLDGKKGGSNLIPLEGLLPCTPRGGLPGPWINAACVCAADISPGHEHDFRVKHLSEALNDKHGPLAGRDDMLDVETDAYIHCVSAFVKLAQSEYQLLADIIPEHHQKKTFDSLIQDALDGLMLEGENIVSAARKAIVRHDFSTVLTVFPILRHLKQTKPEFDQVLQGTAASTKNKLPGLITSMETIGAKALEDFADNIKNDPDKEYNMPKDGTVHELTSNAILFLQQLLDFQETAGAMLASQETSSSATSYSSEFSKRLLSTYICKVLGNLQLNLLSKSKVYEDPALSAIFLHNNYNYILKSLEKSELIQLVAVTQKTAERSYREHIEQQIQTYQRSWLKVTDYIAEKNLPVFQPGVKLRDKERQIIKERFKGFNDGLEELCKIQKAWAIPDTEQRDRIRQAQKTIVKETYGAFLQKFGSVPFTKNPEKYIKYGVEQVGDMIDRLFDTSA
Chain of UniProt O00471 (O00471 whole entry, looked up): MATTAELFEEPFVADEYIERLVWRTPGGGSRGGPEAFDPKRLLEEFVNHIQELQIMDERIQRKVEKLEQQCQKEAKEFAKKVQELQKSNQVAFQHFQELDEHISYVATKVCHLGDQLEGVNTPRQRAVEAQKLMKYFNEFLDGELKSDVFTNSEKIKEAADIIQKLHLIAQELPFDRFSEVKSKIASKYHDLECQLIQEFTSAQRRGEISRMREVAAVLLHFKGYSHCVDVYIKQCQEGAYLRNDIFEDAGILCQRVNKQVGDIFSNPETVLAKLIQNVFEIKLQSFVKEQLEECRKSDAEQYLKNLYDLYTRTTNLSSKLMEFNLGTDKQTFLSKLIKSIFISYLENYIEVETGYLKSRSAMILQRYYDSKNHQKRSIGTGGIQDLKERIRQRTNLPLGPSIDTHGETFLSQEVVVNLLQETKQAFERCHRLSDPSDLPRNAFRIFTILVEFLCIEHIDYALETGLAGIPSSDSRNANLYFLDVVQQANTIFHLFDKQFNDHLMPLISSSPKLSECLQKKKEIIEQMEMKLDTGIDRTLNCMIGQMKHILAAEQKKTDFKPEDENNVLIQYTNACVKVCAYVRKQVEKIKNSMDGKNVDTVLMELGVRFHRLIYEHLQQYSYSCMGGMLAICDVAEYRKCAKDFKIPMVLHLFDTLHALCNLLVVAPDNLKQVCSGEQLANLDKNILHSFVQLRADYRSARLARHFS
Chain of UniProt Q8N5C7 (Q8N5C7 whole entry, looked up): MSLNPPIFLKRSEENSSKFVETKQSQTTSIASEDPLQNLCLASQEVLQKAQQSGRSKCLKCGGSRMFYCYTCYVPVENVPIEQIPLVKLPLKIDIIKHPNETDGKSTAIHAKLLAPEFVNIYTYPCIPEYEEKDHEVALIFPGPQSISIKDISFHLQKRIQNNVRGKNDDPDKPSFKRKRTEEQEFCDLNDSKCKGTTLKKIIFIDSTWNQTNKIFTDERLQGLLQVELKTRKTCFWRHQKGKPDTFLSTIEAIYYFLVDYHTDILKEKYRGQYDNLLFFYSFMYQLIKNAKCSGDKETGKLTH
Chain of UniProt Q15392 (Q15392 whole entry, looked up): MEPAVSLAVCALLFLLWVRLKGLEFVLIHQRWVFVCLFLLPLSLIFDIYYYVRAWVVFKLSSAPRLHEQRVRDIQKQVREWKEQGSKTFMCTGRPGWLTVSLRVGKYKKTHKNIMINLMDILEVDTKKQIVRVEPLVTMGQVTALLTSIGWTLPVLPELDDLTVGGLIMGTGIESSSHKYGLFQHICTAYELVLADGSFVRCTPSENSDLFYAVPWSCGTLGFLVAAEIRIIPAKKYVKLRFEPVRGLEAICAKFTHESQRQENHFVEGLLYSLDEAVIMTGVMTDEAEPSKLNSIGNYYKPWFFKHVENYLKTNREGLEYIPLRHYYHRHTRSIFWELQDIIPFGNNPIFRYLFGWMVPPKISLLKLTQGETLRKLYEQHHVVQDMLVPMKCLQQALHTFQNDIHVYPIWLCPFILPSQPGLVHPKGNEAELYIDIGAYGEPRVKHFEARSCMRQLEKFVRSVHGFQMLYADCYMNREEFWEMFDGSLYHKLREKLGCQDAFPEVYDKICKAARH
Chain of UniProt Q9NV70 (Q9NV70 whole entry, looked up): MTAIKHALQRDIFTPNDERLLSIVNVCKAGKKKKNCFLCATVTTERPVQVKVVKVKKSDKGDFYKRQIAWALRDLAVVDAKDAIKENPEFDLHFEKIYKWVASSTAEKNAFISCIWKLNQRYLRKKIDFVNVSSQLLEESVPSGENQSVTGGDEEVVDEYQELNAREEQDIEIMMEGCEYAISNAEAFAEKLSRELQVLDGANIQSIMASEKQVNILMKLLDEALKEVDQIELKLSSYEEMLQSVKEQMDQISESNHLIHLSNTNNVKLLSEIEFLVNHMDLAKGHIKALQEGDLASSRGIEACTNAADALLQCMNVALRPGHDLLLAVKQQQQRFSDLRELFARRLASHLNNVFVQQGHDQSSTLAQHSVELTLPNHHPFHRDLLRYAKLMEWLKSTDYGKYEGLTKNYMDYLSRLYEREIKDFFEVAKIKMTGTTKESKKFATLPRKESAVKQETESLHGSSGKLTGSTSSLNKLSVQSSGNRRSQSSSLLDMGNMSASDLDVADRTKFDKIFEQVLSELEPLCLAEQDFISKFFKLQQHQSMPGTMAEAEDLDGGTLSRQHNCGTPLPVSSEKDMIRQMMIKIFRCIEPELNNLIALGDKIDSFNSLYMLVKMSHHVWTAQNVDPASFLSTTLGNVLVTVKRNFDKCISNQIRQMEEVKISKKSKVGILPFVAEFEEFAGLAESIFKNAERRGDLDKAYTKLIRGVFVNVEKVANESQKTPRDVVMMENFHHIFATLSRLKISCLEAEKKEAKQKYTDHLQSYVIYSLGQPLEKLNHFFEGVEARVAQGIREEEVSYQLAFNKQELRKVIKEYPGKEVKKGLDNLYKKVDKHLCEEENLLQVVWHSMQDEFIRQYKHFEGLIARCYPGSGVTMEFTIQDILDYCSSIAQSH
Chain of UniProt Q8N128 (Q8N128 whole entry, looked up): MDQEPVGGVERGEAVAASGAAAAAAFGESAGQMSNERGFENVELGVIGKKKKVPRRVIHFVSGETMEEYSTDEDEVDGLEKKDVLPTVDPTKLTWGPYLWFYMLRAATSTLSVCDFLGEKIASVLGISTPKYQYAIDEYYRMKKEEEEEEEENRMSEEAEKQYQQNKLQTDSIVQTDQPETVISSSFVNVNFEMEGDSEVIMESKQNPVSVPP
Chain of UniProt P13498 (P13498 whole entry, looked up): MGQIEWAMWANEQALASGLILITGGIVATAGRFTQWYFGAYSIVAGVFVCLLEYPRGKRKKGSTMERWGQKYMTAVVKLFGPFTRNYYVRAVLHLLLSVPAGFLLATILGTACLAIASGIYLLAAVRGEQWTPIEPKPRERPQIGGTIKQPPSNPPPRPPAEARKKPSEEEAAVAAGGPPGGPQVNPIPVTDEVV
Chain of UniProt Q5W0V3 (Q5W0V3 whole entry, looked up): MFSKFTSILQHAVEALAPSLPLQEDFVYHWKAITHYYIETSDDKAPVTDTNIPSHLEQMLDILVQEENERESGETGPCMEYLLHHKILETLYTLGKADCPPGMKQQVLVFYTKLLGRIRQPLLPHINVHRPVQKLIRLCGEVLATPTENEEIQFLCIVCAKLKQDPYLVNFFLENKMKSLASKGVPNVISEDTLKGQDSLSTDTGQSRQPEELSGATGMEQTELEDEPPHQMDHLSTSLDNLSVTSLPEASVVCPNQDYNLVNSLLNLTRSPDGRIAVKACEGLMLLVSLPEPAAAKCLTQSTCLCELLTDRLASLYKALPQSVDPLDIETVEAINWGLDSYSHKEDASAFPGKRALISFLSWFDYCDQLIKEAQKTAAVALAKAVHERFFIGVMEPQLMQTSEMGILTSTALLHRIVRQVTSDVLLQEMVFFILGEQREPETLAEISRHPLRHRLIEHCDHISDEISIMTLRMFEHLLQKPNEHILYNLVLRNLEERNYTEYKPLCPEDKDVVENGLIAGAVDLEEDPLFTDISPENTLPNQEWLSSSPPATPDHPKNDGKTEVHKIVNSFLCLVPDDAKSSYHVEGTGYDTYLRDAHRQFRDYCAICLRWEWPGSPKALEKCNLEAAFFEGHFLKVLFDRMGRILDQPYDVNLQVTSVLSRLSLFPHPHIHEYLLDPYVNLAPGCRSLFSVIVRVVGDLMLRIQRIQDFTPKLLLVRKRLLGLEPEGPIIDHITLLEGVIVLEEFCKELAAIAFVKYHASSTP
Chain of UniProt O75477 (O75477 whole entry, looked up): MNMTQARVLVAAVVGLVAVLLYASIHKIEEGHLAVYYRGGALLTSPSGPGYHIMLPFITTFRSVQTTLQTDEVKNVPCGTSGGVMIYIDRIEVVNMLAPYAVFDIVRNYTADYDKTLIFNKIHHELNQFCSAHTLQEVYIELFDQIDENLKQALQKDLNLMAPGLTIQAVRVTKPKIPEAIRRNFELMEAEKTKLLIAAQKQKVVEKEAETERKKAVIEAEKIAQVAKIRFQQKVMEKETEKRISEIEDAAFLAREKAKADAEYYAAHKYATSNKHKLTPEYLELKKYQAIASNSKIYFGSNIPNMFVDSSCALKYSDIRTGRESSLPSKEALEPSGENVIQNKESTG
Chain of UniProt O60888 (O60888 whole entry, looked up): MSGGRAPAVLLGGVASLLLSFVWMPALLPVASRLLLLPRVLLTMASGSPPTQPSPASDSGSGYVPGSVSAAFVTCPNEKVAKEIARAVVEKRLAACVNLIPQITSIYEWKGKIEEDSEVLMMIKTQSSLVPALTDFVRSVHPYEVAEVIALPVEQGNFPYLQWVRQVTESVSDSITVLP

Compound in the assay: CS(=O)(=O)c1ccc(-c2cnc(N)c(C(=O)Nc3ccccc3)n2)cc1
Put plainly: log2 fold change, soluble protein after heating vs DMSO (PISA); higher = thermal stabilisation; K562 cells, 10 uM, 30 min; active = over 0.2 and 3.5 SD of the protein, either way, in both replicates (recomputed). A digest of the protocol:
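Thermal stability values are relative to control samples and come from duplicates. They are expressed as log2 fold changes. For measurement, K562 cells (2×10^6 cells/mL) received 10 μM compound for 30 min, and aliquots were heated for 3 min over 48°C-58°C, pooled, and extracted at 4°C in PBS with 0.5% NP-40. Soluble protein, the supernatant after 21,000xg for 90 min, was quantified by TMTpro 16plex LC-MS/MS with equalised channel sums.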
Regarding DNAJB12 (UniProt Q9NXW2), the log2 fold change was 0.02 (inactive).
Under DHFR (UniProt P00374) stands -0.009 (inactive).
Under DFFB (UniProt O76075) stands 0.018 (inactive); under EXOC5 (UniProt O00471), -0.02 (inactive).
Regarding DCTPP1 (UniProt Q9H773), the log2 fold change was -0.025 (inactive).
Turning to DHX40 (UniProt Q8IX18), the log2 fold change is 0.018 (inactive).
Regarding EOGT (UniProt Q5NDL2), the log2 fold change is 0.052 (inactive).
DHCR7 (UniProt Q9UBM7): the log2 fold change was -0.003 (inactive).
Under CUTA isoform 2 (UniProt O60888) stands 0.073 (inactive); under ERLIN1 (UniProt O75477), 0.012 (inactive); under EXOC1 (UniProt Q9NV70), -0.036 (inactive).
Under CUX1 isoform 2 (UniProt Q13948) stands -0.217 (inactive); under DNM2 (UniProt P50570), 0.017 (inactive); under DHRS7B (UniProt Q6IAN0), 0.066 (inactive).
Under DIP2A (UniProt Q14689) stands -0.094 (inactive).
For the target FAM114A2 (UniProt Q9NRY5), the log2 fold change is -0.005 (inactive).
The figure for FAF2 (UniProt Q96CS3) is 0.049 (inactive); for ECH1 (UniProt Q13011) it is 0.025 (inactive).
The figure for DDOST (UniProt P39656) is 0.014 (inactive); for DCAF6 isoform 3 (UniProt Q58WW2) it is -0.008 (inactive); for DHCR24 (UniProt Q15392) it is 0.229 (inactive).
For the target DNAH11 (UniProt Q96DT5), the log2 fold change is -0.054 (inactive).
Under DCAF13 (UniProt Q9NV06) stands -0.086 (inactive).
For the target CYBA (UniProt P13498), the log2 fold change was 0.069 (inactive).
Under FADS1, A0A0A0MR51 stands 0.096 (inactive).
Under DPP8 (UniProt Q6V1X1) stands 0.04 (inactive).
The figure for DDB1 (UniProt Q16531) is 0.005 (inactive).
With CUX1 isoform 3 (UniProt P39880), the log2 fold change was 0.02 (inactive).
The figure for EHBP1L1 (UniProt Q8N3D4) is 0.034 (inactive); for EXOC7 (UniProt Q9UPT5) it is -0.062 (inactive).
Under DHX36 (UniProt Q9H2U1) stands -0.071 (inactive).
Take DBR1 (UniProt Q9UK59): the log2 fold change was -0.034 (inactive).
Turning to ERLIN2 (UniProt O94905), the log2 fold change was -0.017 (inactive).
Under DAG1 (UniProt Q14118) stands 0.037 (inactive); under EFL1 (UniProt Q7Z2Z2), 0.02 (inactive).
The figure for DHRS3 (UniProt O75911) is 0.083 (inactive); for FAM160B1 (UniProt Q5W0V3) it is 0.015 (inactive); for EHD2 (UniProt Q9NZN4) it is 0 (inactive).
Under DTWD1 (UniProt Q8N5C7) stands 0.053 (inactive); under FAM177A1 isoform 2 (UniProt Q8N128), 0.018 (inactive).
